PostGolgi yeast: phenotypic screen on post-Golgi transport, primary screen. actives 0.9% (n = 98,000). AID 739, 2007. inhibition, % at 10 µM. post-Golgi transport phenotypic cell assay;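 note: yeast cells grown in 1536-well plates; yeast grown about 18 h at 30C before absorbance read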
PostGolgi ctrl: growth inhibition of yeast control strain, primary screen, counter-screen for post-Golgi transport modulator project | efflux-deficient yeast background strain, growth absorbance A615, 16 h | inhibition, % at 10 µM | actives 5% (n = 98,000)
CYP2C19 activ: human CYP2C19 activators, primary screen, biochemical, luminescence | Cytochrome P450 2C19 (Homo sapiens), P33261 | recombinant CYP2C19, luciferin-H EGE luminescence; hits give high values; 0 = fully inhibited enzyme, 1 = untreated enzyme | activation factor at 5 µM | 96,000 tested, under 10 active | AID 1025, 2008;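 active = activation factor of at least 2 at 5 µM in the primary screen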
CYP2C19 inh: blockers of cytochrome P450 2C19 activity – biochemical, luminescence, ADME assay, primary screen. inhibition, % at 5 µM. P33261. CYP2C19 Supersomes, luciferin-H EGE luminescence, 30 min. AID 778, 2007. actives 21% (n = 96,000);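 active = CYP2C19 inhibition above a set limit at 5 µM in the primary screen, cut at about 50% in these data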
CYP2C9 inh: blockers of cytochrome P450 2C9 activity – biochemical, luminescence, ADME assay, primary screen. actives 20% (n = 96,000). P11712. inhibition, % at 5 µM. CYP2C9 Supersomes, luciferin-H conversion. AID 777, 2007;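 active = blocking of liver enzyme CYP2C9 beyond about 50% at 5 µM, limit read from the data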
Target sequence (P11712 whole entry, looked up): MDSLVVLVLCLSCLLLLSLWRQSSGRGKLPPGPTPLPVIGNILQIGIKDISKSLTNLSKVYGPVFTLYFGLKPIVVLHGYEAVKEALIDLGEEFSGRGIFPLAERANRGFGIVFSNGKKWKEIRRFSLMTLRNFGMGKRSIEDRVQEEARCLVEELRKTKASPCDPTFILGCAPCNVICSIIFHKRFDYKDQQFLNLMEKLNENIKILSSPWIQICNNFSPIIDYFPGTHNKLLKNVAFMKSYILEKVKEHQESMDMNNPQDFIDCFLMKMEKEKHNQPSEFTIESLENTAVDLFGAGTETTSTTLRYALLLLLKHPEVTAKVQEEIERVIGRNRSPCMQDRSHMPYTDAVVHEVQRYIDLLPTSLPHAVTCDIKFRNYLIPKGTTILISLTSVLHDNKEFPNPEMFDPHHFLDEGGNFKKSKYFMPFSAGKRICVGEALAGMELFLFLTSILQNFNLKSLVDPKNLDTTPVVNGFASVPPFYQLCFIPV
CYP2C9 activ: human CYP2C9 activators, primary screen, biochemical, luminescence; Cytochrome P450 2C9 (Homo sapiens), P11712; recombinant CYP2C9, luciferin-H conversion; hits give high values; factor 1 = untreated enzyme, 0 = blocked; activation factor at 5 µM; actives 1.4% (n = 96,000);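 active = activation factor of 2 or more for CYP2C9 at a 5 µM dose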
Of the large screens only hits and unclear results are named; the others gave an inactive call. This is a sample that favours compounds with a hit; in the whole collection about 32% have one here. Cut-off read from the data, not from the text of the source, unless noted: active = inhibition above about 30%; inactive = the rest.

O=C(c1ccccc1)c1cccc(NC(=O)C2CC2)c1	CYP2C19 inh 62.4
O=C(CCN1C(=O)c2ccccc2C1=O)NC1=NCCS1	none
COC(=O)C(NC(=O)c1ccccc1)=C1C=C(C)OC(C)=C1	none
CCOC(=O)C1CCN(C(=O)c2cc(S(=O)(=O)N3CCOCC3)c(Cl)cc2Cl)CC1	none
Cc1ccccc1Cn1cccc1/C=C1/C(=N)N2C=CSC2=NC1=O	CYP2C9 inh 85
COC(=O)c1c(C)[nH]c(C(=O)COC(=O)Cc2ccc3c(c2)OCCO3)c1C	CYP2C9 inh 81.2
COc1cccc(C2C(C#N)=C(N)Oc3cc(C)n(Cc4ccco4)c(=O)c32)c1 (configuration not stated)	none
CCOC(=O)CSc1nnc2n(C3CCCCC3)c(=O)c3c4c(sc3n12)CCCC4	CYP2C19 inh 54, CYP2C9 inh 63
CCCSC1=C(C#N)C(c2cccnc2)C(C(=O)OCC)=C(c2ccccc2)N1 (configuration not stated)	CYP2C9 inh 62
Cn1c(=O)c2c(nc(CN3CCOCC3)n2CC(O)CO)n(C)c1=O (configuration not stated)	none
Cn1c(=O)c2c(nc(CN3CCOCC3)n2CCCO)n(C)c1=O	none
O=C(NNC(=S)NC(=O)C12CC3CC(CC(C3)C1)C2)c1ccncc1	PostGolgi yeast 42, PostGolgi ctrl 48, CYP2C19 inh 67, CYP2C9 inh 94
CCCc1cc(C(=O)Nc2cc(Br)ccc2O)no1	none
C=CCSC(=C(C#N)C#N)c1cc2c([nH]1)CCCC2	CYP2C9 inh 63.1
CCCc1cc(C(=O)NNC(=S)NC(C)c2ccccc2)cs1 (configuration not stated)	CYP2C19 inh 81
CC(C)Oc1snc(Cl)c1C(N)=O	none
O=[N+]([O-])c1ccc(Sc2n[nH]c(-c3ccc(Cl)cc3Cl)n2)nc1	none
Cc1cccc(C)c1OCC(=O)Nc1cccc(-c2nnc(-c3ccccc3)o2)c1	CYP2C19 inh 54.7, CYP2C9 inh 89.8
O=C(CC1(O)C(=O)Nc2ccccc21)c1ccc(-n2cccc2)cc1 (configuration not stated)	PostGolgi ctrl 31
CC(=O)c1c(C)[nH]c(C(=O)N2CCCCCC2)c1C	none
Cc1ccc(S(=O)(=O)Nc2ccc(NC(=O)CN3CCCCC3)c(Cl)c2)cc1	CYP2C19 inh 70.6, CYP2C9 inh 100.0
O=C(NCc1ccco1)c1ccc(Cn2c(=O)c3ccccc3n(Cc3cccc(F)c3)c2=O)cc1	CYP2C19 inh 80, CYP2C9 inh 61
O=C(CSc1nc2ccccc2[nH]1)Nc1ccc2c(c1)OCCO2	CYP2C9 inh 72
Cc1ccc(C(=O)O)cc1S(=O)(=O)N1CCCC1	none
CSc1nc(SCC(=O)NCc2ccco2)c2c3c(sc2n1)CN(C)CC3	none (no result: CYP2C19 activ, CYP2C19 inh, CYP2C9 inh, CYP2C9 activ)
CC1=NN(S(=O)(=O)c2ccc(F)cc2)C(=O)c2ccccc2O1	none
Cc1ccc(OCCCC(=O)Nc2ccc(N3CCOCC3)cc2)c(C)c1	none
COc1ccc(OC)c(N=C(C)C2=C(O)COC2=O)c1	none
Cc1noc(C)c1CSCC(=O)OCC(=O)Nc1sccc1C#N	CYP2C9 inh 67.2
COC(=O)c1ccc(NC(=O)c2ccccc2NS(C)(=O)=O)cc1	CYP2C9 inh 66
O=C(CN1CCCCC1)Nc1cccc(Cl)c1Cl	none
N#Cc1nc(-c2ccco2)oc1NCCc1ccccc1	CYP2C19 inh 95.6, CYP2C9 inh 75.2
CCSc1nc(N)c(C#N)c(-c2ccccc2Cl)c1C#N	none
O=C(CN1CCSCC1)c1c[nH]c2ccccc12	CYP2C19 inh 64
O=C(CCSc1ccc(Cl)cc1)N1CCN(c2ncccn2)CC1	CYP2C9 inh 64.7

Assay outcomes deposited in PubChem BioAssay by several laboratories.
